Bioassay records deposited in PubChem BioAssay by National Center for Advancing Translational Sciences (NCATS).
An excerpt weighted towards active compounds, which were near 2.9% of everything screened.
POLB inh = inhibitors of human DNA polymerase beta. P06746. actives 1.3% (n = 340,000). Potency, µM (series often up to 114 µM), for inactives: top-dose activity change, negative = inhibition, hits mostly inhibitors. Pol beta primer extension/strand displacement, fluorescence kinetic. AID 485314; note: potency is the fitted concentration of half-maximal effect; % is set by controls: 0 for no effect and ±100 for the full control effect
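10 nM enzyme + cpd, 15 min RT; start with substrate 50 nM final; read 0 min and after 10 min RT. Corrected, normalized data; 4-parameter Hill curve fit.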
Pol kappa inh-1 = inhibitors of human DNA polymerase kappa | actives 0.53% (n = 400,000) | purified Pol kappa, fluorescent DNA synthesis assay, 10 min | Potency, µM (top dose mostly 107 µM), without a hit: at the top dose activity, negative = inhibition, most hits filed as inhibitors | AID 588579; note: potency is the fitted concentration of half-maximal effect; % is set by controls: 0 for no effect and ±100 for the full control effect
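Enzyme at 10 nM met test compounds for 15 min at room temperature. Substrate addition (50 nM final) began the reaction, which was monitored by fluorescence at 0 and 10 min.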
Pol iota inh = inhibitors of human DNA polymerase iota; Pol iota fluorescent replication assay, 10 min; Potency, µM (series often up to 115 µM), for inactives: top-dose activity, negative = inhibition, hits mostly inhibitors; actives 1% (n = 390,000); AID 588590; note: potency is the fitted concentration of half-maximal effect
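Pol iota at 10 nM preincubated 15 min with compounds at room temperature; reaction started with fluorescent substrate, 50 nM final. Fluorescence read kinetically at 0 and 10 min; buffer-only wells as negative control.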
Pol eta inh-1 = inhibitors of human DNA polymerase eta; recombinant Pol eta, fluorescent DNA replication assay; actives 1.2% (n = 390,000); Q9Y253; Potency, µM (highest dose often 114 µM), inactives show at the top dose activity change, negative = inhibition, most hits filed as inhibitors; note: potency is the fitted concentration of half-maximal effect; % is set by controls: 0 for no effect and ±100 for the full control effect
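Fluorescent replication assay: 50 nM final substrate added after a 15 min room-temperature compound preincubation with 10 nM enzyme. Signal taken at 0 min and again at 10 min.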
ALOX12 inh = ALOX12 (human) lipoxygenase inhibition | P18054 | purified 12hLO, xylenol orange hydroperoxide absorbance | Potency, µM (titrated, usually from 108 µM), for the others: at the top dose activity change, negative = inhibition, usual class: inhibitors | actives 1.1% (n = 580,000) | AID 1671190; note: potency is the fitted concentration of half-maximal effect; % is set by controls: 0 for no effect and ±100 for the full control effect
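Hydroperoxide product was detected by ferrous iron/xylenol orange as the 573 to 405 nm absorbance ratio. Arachidonic acid at 40 uM (final) was turned over for 30 min at room temperature by 150 nM human 12hLO, pH 7.0 Hepes buffer, after 15 min compound preincubation.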
PI5P4K alpha inh = inhibitors of human PI5P4K alpha | AID 652105 | actives 1.2% (n = 330,000) | max response, % | PI5P4Kalpha enzyme, ADP-Glo luminescence, 60 min; stronger effect = lower value | P48426; active = max response of -50% or lower; inconclusive = between -30% and -50%; inactive = -30% or higher; note: value at the top dose of about 77 µM; % is set by controls: 0 for no effect and ±100 for the full control effect
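ADP-Glo luminescence end-point after a 60 min room-temperature kinase reaction. PI5P4Kalpha and substrate in HEPES pH 7.4 buffer with EGTA, 0.1% CHAPS and 5% DMSO; ATP at 5 microM final.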
TbPGK inh = TbPGK inhibition, hit validation; Potency, µM (series often up to 57.5 µM), for inactives: at the top dose activity change, negative = inhibition, usual class: inhibitors; TbPGK coupled GAPDH assay, Kinase-Glo luminescence; actives 79% (n = 500); shares compounds with Pol kappa inh-1; note: potency is the fitted concentration of half-maximal effect; % is set by controls: 0 for no effect and ±100 for the full control effect; nearly all actives have a fitted effect of over 65% in size
POLI cherry-pick = Human Pol iota inhibitor confirmatory assay. Pol iota primer extension, TAMRA/BHQ fluorescence. Potency, µM, most hits filed as inhibitors. AID 720496. shares compounds with Pol kappa inh-1. actives 77% (n = 1,500); note: potency is the fitted concentration of half-maximal effect
Pol kappa inh-2 = confirmation of human DNA polymerase kappa inhibitors. shares compounds with Pol eta inh-1. purified Pol-kappa, fluorescent strand-displacement substrate. Potency, µM, most hits filed as inhibitors. actives 76% (n = 920); note: potency is the fitted concentration of half-maximal effect
Pol eta inh-2 = confirmation of human DNA polymerase eta inhibitors. Potency, µM, hits mostly inhibitors. Pol eta primer extension, TAMRA/BHQ fluorescence, 10 min. shares compounds with Pol eta inh-1. AID 720502. actives 64% (n = 2,600); note: potency is the fitted concentration of half-maximal effect
* hit, by the source's call; ? = inconclusive; · = no result given. Unless noted, calls come from the whole dose curve; as a rule, active = well fitted curve in the direction sought with a large enough effect; inconclusive = small, poorly fitted or top-dose-only effect, or another doubt; inactive = no such curve, though single readings can be large; an effect the other way counts as inactive or inconclusive.

SMILES	POLB inh	Pol kappa inh-1	Pol iota inh	Pol eta inh-1	ALOX12 inh	PI5P4K alpha inh	POLI cherry-pick	Pol eta inh-2	others
O=C(/C=C/c1ccccc1)NCCc1ccccc1	25µM*	?	?	20µM*	?	?	?	67*	TbPGK inh=21µM*
CC(C)NC(=O)NC(=O)CSc1nc2ccccc2c(=O)n1-c1ccccc1Cl	·	·	·	·	2%	·	·	·
CS(=O)(=O)N1CCN(c2ccc([N+](=O)[O-])c(NCc3ccccc3)c2)CC1	5%	-3%	-2%	-12%	352%	0	·	·
C/C(=N\NC(=O)c1cc(O)cc(O)c1)c1ccc(NC(=O)Cc2ccccc2)cc1	1.6µM*	22µM*	5µM*	3.2µM*	?	-90*	·	·	TbPGK inh=1.8µM*
Cc1ccc(C)c(-c2csc(Nc3ccc(S(N)(=O)=O)cc3)n2)c1	·	·	·	·	-29%	·	·	·
CCC(=O)Nc1ccc2nc3c(=O)[nH]c(=S)[nH]c3nc2c1	40µM*	45µM*	?	18µM*	?	-66*	27*	30*	Pol kappa inh-2=17*
CC(C)c1ccc(C2CC(=O)N3CN(Cc4ccco4)CSC3=C2C#N)cc1 (centres undefined)	-5%	-14%	?	-11%	?	-21	·	·
CS(=O)(=O)N(CC(=O)NCCSCc1ccccc1)c1ccccc1F	2%	-7%	34%	-18%	11%	8	·	·
C=CCc1cccc2cc(C(=O)Nc3ccc(S(=O)(=O)Nc4nnc(CC)s4)cc3)c(=O)oc12	-1%	-14%	8.9µM*	10µM*	-25%	3	?	30*	Pol kappa inh-2=38*
Fc1cccc(Cc2c(-c3ccccc3)nc3ccc(Br)cn23)c1	·	·	·	·	0%	-7	·	·
C/C(N)=C(/C#N)C(=O)CSc1nc2ccccc2[nH]1	14µM*	?	20µM*	50µM*	-16%	·	34*	27*
COc1ccc2nc(C)cc(N/N=C/c3cccc(OC)c3O)c2c1	?	79µM*	?	?	?	-9	30*	27*	Pol kappa inh-2=?
c1ccc(COc2ccccc2CN2CCC3(CCNCC3)C2)cc1	·	·	·	·	13%	·	·	·
CCn1nc(-c2ccc(C)cc2)nc2c(=O)n(C)c(=O)nc1-2	·	-18%	-93%	·	·	·	2.4*	1.7*
COc1cccc2c1C(=O)c1c(O)c3c(c(O)c1C2=O)CC(O)(C(=O)CO)CC3OC1CC(N(C)C)C(O)C(C)O1 (centres undefined)	·	?	40µM*	?	-22%	-1	2.7*	27*	Pol kappa inh-2=34*
N#CCC(=O)Nc1ccc(C(=O)OCC(=O)NCc2ccc3c(c2)OCO3)cc1	·	-5%	15%	-8%	51%	?	·	·
COc1ccc(N2Cc3cccc(C(=O)Nc4ccc(C)cc4)c3C2=O)cc1	13µM*	?	79µM*	·	?	·	?	?	Pol kappa inh-2=38*
CC(C)(C)NC(=O)NC(=O)CSc1nnc(COc2ccccc2Cl)o1	-2%	-4%	1%	-16%	-7%	11	·	·
Cc1cc(C)c2oc(C(=O)N(Cc3ccco3)c3ccccn3)cc(=O)c2c1	·	·	·	·	-5%	·	·	·
COc1ccc(-n2cccc2/C=C2\C(=N)N3N=C(c4ccco4)SC3=NC2=O)cc1	5.6µM*	22µM*	?	8.9µM*	-30%	-53*	·	·	TbPGK inh=3.7µM*
Cc1cc(=O)[nH]c(SCC(=O)NCc2ccco2)n1	13µM*	35µM*	8.9µM*	3.2µM*	3%	-22	30*	19*
COc1cccc(-c2nc(COc3ccccc3C#N)cs2)c1OC	·	·	·	·	-7%	·	·	·
O=C(O)CCc1ccc(-c2ccc(F)cc2)n1Cc1ccco1	-24%	-12%	-15%	-10%	?	·	·	·
FC(F)(F)c1cccc(Cn2c3[n+](c4ccc(C(F)(F)F)cc42)CCCCC3)c1	2%	3%	87%	-24%	?	5	·	·
O=c1cc(O)c2sc3nc(-c4cccnc4)cc(C(F)(F)F)c3c2[nH]1	13µM*	?	18µM*	?	-41%	?	67*	?
O=C(/C=C/c1ccccc1)Nc1scc(-c2ccccc2)c1C(=O)O	0%	-5%	13%	-15%	0%	?	·	·
